Active and inactive are the calls of the source. How the source made its calls: active means hit-call score of the fitted dose curve at least 0.9, where 1 is the maximum; inactive means score below 0.9.

Holding throughout (conditions): mRNA level, 48 h; actives raise or lower the signal
Read-out in test [1]: JUN Transcription Factor, JUN (gene 3725)
Nature of the test: LTEA_HepaRG_JUN: Life Technologies and Expression Analysis (LTEA) Assay for JUN Transcription Factor using HepaRG (AID 2283513). A digest of the protocol: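 Read-out is JUN transcript level by TaqMan qRT-PCR, normalized to ACTB, GAPDH and POLR2A, after 48 h chemical treatment of HepaRG cells. Concentration-response spanned eight half-log points up to 100 uM in 0.5% DMSO.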

Read-out in test [2]: Lipase C (LIPC), LIPC (gene 3990)
Nature of the test: LTEA_HepaRG_LIPC: Life Technologies and Expression Analysis (LTEA) Assay for Lipase C (LIPC) using HepaRG (AID 2283514). Put shortly: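 HepaRG, 48 h exposure, 8-pt half-log series from 100 uM in 0.5% DMSO, duplicates. Readout: LIPC mRNA by Fluidigm qRT-PCR, housekeeping-normalized (ACTB/GAPDH/POLR2A). Gain or loss fitted bidirectionally against DMSO baseline.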

Read-out in test [3]: Lipoprotein lipase (LPL), LPL (gene 4023)
Nature of the test: LTEA_HepaRG_LPL: Life Technologies and Expression Analysis (LTEA) Assay for Lipoprotein lipase (LPL) using HepaRG (AID 2283515). Put shortly:
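HepaRG, 48 h exposure, 8-pt half-log dilutions from 100 uM, 0.5% DMSO vehicle, duplicates; qRT-PCR (Fluidigm array) of LPL mRNA vs housekeeping genes; bidirectional curve fit relative to DMSO baseline.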

Read-out in test [4]: MicroRNA 122 (MIR122), gene 406906
Nature of the test: LTEA_HepaRG_MIR122: Life Technologies and Expression Analysis (LTEA) Assay for MicroRNA 122 (MIR122) using HepaRG (AID 2283516). Further: the transcript read is the microRNA miR-122. A digest of the protocol: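 Human liver HepaRG cultures receive test chemicals for 48 h at eight half-log concentrations from 100 uM. Expression is quantified by qRT-PCR with ACTB/GAPDH/POLR2A normalization and fitted bidirectionally against 0.5% DMSO.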

Read-out in a further test: MYC, MYC (gene 4609)
Briefly: LTEA_HepaRG_MYC: Life Technologies and Expression Analysis (LTEA) Assay for MYC using HepaRG (AID 2283518). Put shortly: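 Expression changes were scored by TaqMan qRT-PCR with ACTB, GAPDH and POLR2A normalization. Cultures in serum-free induction medium received duplicate 8-point concentration series, highest 100 uM, for 48 h; DMSO (0.5%) served as baseline.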

Read-out in test [5]: matrix metalloproteinase-3 (MMP3), MMP3 (gene 4314)
Briefly: LTEA_HepaRG_MMP3: Life Technologies and Expression Analysis (LTEA) Assay for matrix metalloproteinase-3 (MMP3) using HepaRG (AID 2283519). A digest of the protocol: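 qRT-PCR read-out of MMP3 mRNA (normalised to three housekeeping genes) in HepaRG liver cells after 48 h chemical exposure; 8-point half-log series, top 100 uM, 0.5% DMSO vehicle. Bidirectional curve fitting against DMSO baseline.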

Read-out in test [6]: Paternally Expressed 10 (PEG10), PEG10 (gene 23089)
Nature of the test: LTEA_HepaRG_PEG10: Life Technologies and Expression Analysis (LTEA) Assay for Paternally Expressed 10 (PEG10) using HepaRG (AID 2283520).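 On AC50: differentiated HepaRG human liver cells in serum-free induction medium with 0.5% DMSO; PEG10 transcript by qRT-PCR normalised to ACTB GAPDH and POLR2A.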 A digest of the protocol: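 Human HepaRG cultures are dosed for 48 h across an eight-point half-log series starting at 100 uM, with 0.5% DMSO as vehicle and baseline. Gain or loss of PEG10 transcript is measured by qRT-PCR and fitted in both directions.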

Read-out in test [7]: Nuclear factor NF-kappa-B p105 subunit (Homo sapiens) (UniProt P19838)
Nature of the test: LTEA_HepaRG_NFKB1: Life Technologies and Expression Analysis (LTEA) Assay for Nuclear Factor Kappa B Subunit 1 (NFKB1) using HepaRG (AID 2283521).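 Further: differentiated human HepaRG liver cells in serum-free induction medium.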 Put shortly: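 NFKB1 transcript was measured by TaqMan qRT-PCR on Fluidigm arrays, normalised to three housekeeping genes and fitted in both directions against 0.5% DMSO. HepaRG cells were dosed in duplicate for 48 h in serum-free induction medium, eight half-log steps from 100 uM.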

Read-out in test [8]: Protein phosphatase 2A (PPP2R4), PTPA (gene 5524)
Nature of the test: LTEA_HepaRG_PPP2R4: Life Technologies and Expression Analysis (LTEA) Assay for Protein phosphatase 2A (PPP2R4) using HepaRG (AID 2283522). Put shortly: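 Cells were plated, cultured 48 h, switched to serum-free induction medium, then dosed for 48 h (8 points, max 100 uM, 0.5% DMSO). RNA was isolated and PPP2R4 expression measured by TaqMan qRT-PCR.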

Read-out in test [9]: Phosphatase and tensin (PTEN), PTEN (gene 5728)
Briefly: LTEA_HepaRG_PTEN: Life Technologies and Expression Analysis (LTEA) Assay for Phosphatase and tensin (PTEN) using HepaRG (AID 2283523). A digest of the protocol:
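HepaRG, 48 h exposure, 8-pt half-log series from 100 uM top, 0.5% DMSO vehicle, duplicates. Readout: Fluidigm qRT-PCR of PTEN transcript; housekeeping normalization (ACTB, GAPDH, POLR2A). Gain or loss fitted relative to DMSO baseline.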

Read-out in test [10]: solute carrier (SLC22A1), SLC22A1 (gene 6580)
Briefly: LTEA_HepaRG_SLC22A1: Life Technologies and Expression Analysis (LTEA) Assay for solute carrier (SLC22A1) using HepaRG (AID 2283524). Put shortly: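 qRT-PCR readout (TaqMan, Fluidigm arrays) of SLC22A1 transcript, normalized to three housekeeping genes; bidirectional curve fit relative to 0.5% DMSO vehicle. Differentiated human HepaRG cells, 48 h chemical exposure, top concentration 100 uM, half-log steps, eight points.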

Read-out in test [11]: Pyruvate Dehydrogenase Kinase 4 (PDK4), PDK4 (gene 5166)
Nature of the test: LTEA_HepaRG_PDK4: Life Technologies and Expression Analysis (LTEA) Assay for Pyruvate Dehydrogenase Kinase 4 (PDK4) using HepaRG (AID 2283525). A digest of the protocol:
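HepaRG (human liver line), 48 h chemical exposure, 8-pt half-log CRC top 100 uM, 0.5% DMSO vehicle, duplicates. Readout: TaqMan qRT-PCR of PDK4 mRNA, housekeeping-normalized; gain/loss fit relative to DMSO baseline.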

Read-out in test [12]: NAD(P)H dehydrogenase [quinone] 1 (NQO1), NQO1 (gene 1728)
Briefly: LTEA_HepaRG_NQO1: Life Technologies and Expression Analysis (LTEA) Assay for NAD(P)H dehydrogenase [quinone] 1 (NQO1) using HepaRG (AID 2283526). Put shortly: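 Transcript induction or suppression is quantified by qRT-PCR in human HepaRG liver cells dosed for 48 hours. Eight half-log concentrations topping at 100 uM are used, with 0.5% DMSO as vehicle and baseline.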

Read-out in test [13]: Nuclear factor erythroid 2-related factor 2 (Homo sapiens) (UniProt Q16236)
Nature of the test: LTEA_HepaRG_NFE2L2: Life Technologies and Expression Analysis (LTEA) Assay for Nuclear factor erythroid 2-related factor 2 (NFE2L2) Transcription Factor using HepaRG (AID 2283527). A digest of the protocol: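 HepaRG, 48 h dosing, 8-pt half-log series from 100 uM in 0.5% DMSO, duplicates. Read-out: NFE2L2 mRNA by qRT-PCR (ACTB/GAPDH/POLR2A normalization). Bidirectional curve fit vs DMSO baseline.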

Read-out in test [14]: succinate dehydrogenase complex iron sulfur subunit B (SDHB), SDHB (gene 6390)
Briefly: LTEA_HepaRG_SDHB: Life Technologies and Expression Analysis (LTEA) Assay for succinate dehydrogenase complex iron sulfur subunit B (SDHB) using HepaRG (AID 2283528). A digest of the protocol:
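SDHB transcript level read by TaqMan qRT-PCR, housekeeping-normalised (ACTB, GAPDH, POLR2A), after 48 h chemical treatment of plated HepaRG cells; eight concentrations top 100 uM, half-log steps, 0.5% DMSO, duplicates; fitted both directions against DMSO.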

Read-out in test [15]: Signal transducer and activator of transcription 3 (Homo sapiens) (UniProt P40763)
Briefly: LTEA_HepaRG_STAT3: Life Technologies and Expression Analysis (LTEA) Assay for Signal transducer and activator of transcription (STAT3) using HepaRG (AID 2283529). A digest of the protocol: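 HepaRG, 48 h exposure, 8-pt half-log series (top 100 uM), 0.5% DMSO vehicle, duplicates. Readout: STAT3 transcript by Fluidigm qRT-PCR, housekeeping-normalized; bidirectional fit vs DMSO baseline.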

Read-out in test [16]: sulfotransferase 2A1 (SULT2A1), SULT2A1 (gene 6822)
Briefly: LTEA_HepaRG_SULT2A1: Life Technologies and Expression Analysis (LTEA) Assay for sulfotransferase 2A1 (SULT2A1) using HepaRG (AID 2283531). A digest of the protocol: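 Gene-expression endpoint in a human liver cell line: SULT2A1 mRNA change after 48 h chemical treatment, curves fitted in both directions relative to 0.5% DMSO vehicle. Concentrations spanned eight half-log steps from 100 uM.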

Read-out in test [17]: Transforming Growth Factor (TGFA), TGFA (gene 7039)
Briefly: LTEA_HepaRG_TGFA: Life Technologies and Expression Analysis (LTEA) Assay for Transforming Growth Factor (TGFA) using HepaRG (AID 2283532). A digest of the protocol:
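qRT-PCR read-out of TGFA transcript, normalized to three housekeeping genes, fitted bidirectionally against 0.5% DMSO baseline. Human HepaRG cultures received chemicals for 48 h at eight half-log concentrations, top 100 uM.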

Read-out in test [18]: matrix metalloproteinase-10 (MMP10), MMP10 (gene 4319)
Nature of the test: LTEA_HepaRG_MMP10: Life Technologies and Expression Analysis (LTEA) Assay for matrix metalloproteinase-10 (MMP10) using HepaRG (AID 2283517). A digest of the protocol:
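Transcript levels come from Fluidigm qRT-PCR normalized to three housekeeping genes, with curves fitted bidirectionally against 0.5% DMSO. Human HepaRG cells were dosed for 48 hours at concentrations up to 100 uM.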

Read-out in test [19]: solute carrier (SLCO1B1), SLCO1B1 (gene 10599)
Nature of the test: LTEA_HepaRG_SLCO1B1: Life Technologies and Expression Analysis (LTEA) Assay for solute carrier (SLCO1B1) using HepaRG (AID 2283530). Put shortly: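 Human HepaRG cultures treated for 48 h with an eight-concentration half-log series topping at 100 uM; SLCO1B1 measured by qRT-PCR and fitted bidirectionally relative to DMSO.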

Sequence of Nuclear factor NF-kappa-B p105 subunit (Homo sapiens) (P19838 whole entry, looked up): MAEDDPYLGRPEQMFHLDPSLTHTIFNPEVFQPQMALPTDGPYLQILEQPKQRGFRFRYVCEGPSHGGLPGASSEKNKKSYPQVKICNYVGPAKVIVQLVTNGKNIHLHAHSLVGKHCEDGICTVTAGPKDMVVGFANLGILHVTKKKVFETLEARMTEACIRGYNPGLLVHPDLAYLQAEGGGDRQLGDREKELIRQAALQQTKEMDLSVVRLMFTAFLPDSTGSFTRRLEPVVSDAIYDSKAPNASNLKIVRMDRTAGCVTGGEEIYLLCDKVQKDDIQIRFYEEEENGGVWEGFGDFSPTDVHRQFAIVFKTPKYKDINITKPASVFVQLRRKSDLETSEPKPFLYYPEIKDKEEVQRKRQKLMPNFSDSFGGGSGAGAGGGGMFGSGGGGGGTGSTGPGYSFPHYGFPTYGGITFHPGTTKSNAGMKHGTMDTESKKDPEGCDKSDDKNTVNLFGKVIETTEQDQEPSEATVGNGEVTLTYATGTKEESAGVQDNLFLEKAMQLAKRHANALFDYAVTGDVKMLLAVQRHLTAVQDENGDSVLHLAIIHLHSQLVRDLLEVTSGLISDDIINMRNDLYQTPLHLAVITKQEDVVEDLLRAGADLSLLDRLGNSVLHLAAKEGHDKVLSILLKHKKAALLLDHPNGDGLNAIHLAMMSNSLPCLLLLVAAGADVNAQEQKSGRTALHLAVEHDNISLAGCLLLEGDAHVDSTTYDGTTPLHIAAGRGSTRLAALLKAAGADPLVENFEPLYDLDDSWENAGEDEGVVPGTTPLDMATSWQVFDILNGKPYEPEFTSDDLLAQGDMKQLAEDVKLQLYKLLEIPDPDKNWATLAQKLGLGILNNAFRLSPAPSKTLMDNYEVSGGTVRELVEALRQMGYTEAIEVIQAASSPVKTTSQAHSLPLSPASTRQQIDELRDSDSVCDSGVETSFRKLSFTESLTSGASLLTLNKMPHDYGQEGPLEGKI
Sequence of Nuclear factor erythroid 2-related factor 2 (Homo sapiens) (Q16236 whole entry, looked up): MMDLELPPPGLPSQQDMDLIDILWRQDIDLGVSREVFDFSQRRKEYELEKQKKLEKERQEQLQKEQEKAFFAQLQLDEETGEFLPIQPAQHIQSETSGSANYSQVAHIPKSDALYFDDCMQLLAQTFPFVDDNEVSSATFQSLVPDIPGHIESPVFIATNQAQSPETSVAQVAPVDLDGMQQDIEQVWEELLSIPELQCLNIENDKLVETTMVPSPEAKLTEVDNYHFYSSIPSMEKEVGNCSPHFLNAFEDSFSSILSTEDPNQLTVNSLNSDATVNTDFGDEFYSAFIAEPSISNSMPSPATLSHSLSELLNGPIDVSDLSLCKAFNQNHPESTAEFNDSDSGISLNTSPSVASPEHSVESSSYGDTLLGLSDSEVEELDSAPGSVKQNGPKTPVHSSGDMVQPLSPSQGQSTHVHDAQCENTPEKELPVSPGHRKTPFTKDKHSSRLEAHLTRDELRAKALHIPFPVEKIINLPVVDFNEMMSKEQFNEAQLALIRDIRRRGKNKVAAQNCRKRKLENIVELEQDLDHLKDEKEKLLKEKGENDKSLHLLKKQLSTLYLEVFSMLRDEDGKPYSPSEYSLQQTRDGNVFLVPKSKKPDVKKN
Sequence of Signal transducer and activator of transcription 3 (Homo sapiens) (P40763 whole entry, looked up): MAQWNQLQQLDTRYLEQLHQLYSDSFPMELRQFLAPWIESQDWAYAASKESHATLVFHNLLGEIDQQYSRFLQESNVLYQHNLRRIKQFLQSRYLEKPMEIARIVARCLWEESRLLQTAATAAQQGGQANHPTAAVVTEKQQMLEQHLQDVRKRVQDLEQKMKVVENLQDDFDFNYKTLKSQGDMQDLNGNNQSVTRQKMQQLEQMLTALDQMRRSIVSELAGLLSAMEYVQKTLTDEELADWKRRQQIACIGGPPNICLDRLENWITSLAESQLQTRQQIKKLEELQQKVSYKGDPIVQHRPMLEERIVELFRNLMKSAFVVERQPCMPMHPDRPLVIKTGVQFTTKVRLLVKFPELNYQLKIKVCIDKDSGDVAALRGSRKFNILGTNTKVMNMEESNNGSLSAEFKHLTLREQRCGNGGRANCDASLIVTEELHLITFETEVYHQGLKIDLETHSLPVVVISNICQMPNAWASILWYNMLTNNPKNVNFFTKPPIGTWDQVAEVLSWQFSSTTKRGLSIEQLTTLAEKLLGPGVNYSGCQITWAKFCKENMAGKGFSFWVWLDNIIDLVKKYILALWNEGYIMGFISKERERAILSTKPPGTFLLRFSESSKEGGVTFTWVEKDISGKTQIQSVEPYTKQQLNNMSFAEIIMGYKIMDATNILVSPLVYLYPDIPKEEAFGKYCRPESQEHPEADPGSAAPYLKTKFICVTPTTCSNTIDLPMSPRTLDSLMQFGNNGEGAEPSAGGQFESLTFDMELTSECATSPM

Take `CCCCC(CC)COC(=O)c1ccc(C(=O)OCC(CC)CCCC)c(C(=O)OCC(CC)CCCC)c1` (stereo not drawn): the outcome in test [1] is “inactive”; in [2] it was “inactive”; in test [3] it was “inactive”; in test [4] it was “inactive”; with MYC, MYC (gene 4609) it was “inactive”; in test [5], “inactive”. In addition, the compound was classed as inactive in [6], in [7], in test [8], in test [9], in [10] and in test [11]. Further, the compound was classed as inactive in [12], in test [13], in test [14], in [15], in test [16] and in [17].

In the case of `CC(O)CCO` (stereo not drawn), the outcome in test [1] was “inactive”; in [2] it was “inactive”; in test [3], “inactive”; in test [4], “inactive”; in [18] it was “inactive”; with MYC, MYC (gene 4609), “inactive”. Also, the compound was called inactive in test [5], in [6], in [7], in [8], in [9] and in test [10]. Moreover, the outcome in test [11], in test [12], in [13], in test [14], in [15] and in test [19] was inactive. The outcome in [16] and in test [17] was inactive.

Consider `Cn1cc(-c2ccccc2)c(=O)c(-c2cccc(C(F)(F)F)c2)c1`, for which the outcome was “inactive” in [1]; “inactive” in test [2]; “inactive” in test [3]; “inactive” in test [4]; “inactive” in test [18]; “inactive” with MYC, MYC (gene 4609). Besides, the result in test [5], in test [7], in test [8], in test [9], in test [10] and in test [12] was inactive. Besides, the result in [14], in [15], in test [19] and in [17] was inactive. The AC50 in test [6] was 23.5 µM (active); in [11], 50 µM (active); in test [13], 20.9 µM (active); in [16], 9.92 µM (active).

For the origin of these results see PubChem BioAssay (EPA / NIEHS).
